From paper PMC4336329 (PLoS ONE, 2015)
Screen size: about 310,000 compounds; about 14,000 (4.5%) showed an effect of 50% or more. The effect is printed as a negative number. Shown is part of a subset that was picked to be rich in strong results.

Each molecule was assayed against human ether-à-go-go-related gene (hERG) potassium channel (human, UniProt Q12809) (assay: primary screen, population patch clamp on CHO cells stably expressing hERG; higher = less effect of the substance).
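Further: peak tail current of the secondary pulse compared with the same well before compound.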

human ether-à-go-go-related gene (hERG) potassium channel, sequence (Q12809 whole entry, looked up): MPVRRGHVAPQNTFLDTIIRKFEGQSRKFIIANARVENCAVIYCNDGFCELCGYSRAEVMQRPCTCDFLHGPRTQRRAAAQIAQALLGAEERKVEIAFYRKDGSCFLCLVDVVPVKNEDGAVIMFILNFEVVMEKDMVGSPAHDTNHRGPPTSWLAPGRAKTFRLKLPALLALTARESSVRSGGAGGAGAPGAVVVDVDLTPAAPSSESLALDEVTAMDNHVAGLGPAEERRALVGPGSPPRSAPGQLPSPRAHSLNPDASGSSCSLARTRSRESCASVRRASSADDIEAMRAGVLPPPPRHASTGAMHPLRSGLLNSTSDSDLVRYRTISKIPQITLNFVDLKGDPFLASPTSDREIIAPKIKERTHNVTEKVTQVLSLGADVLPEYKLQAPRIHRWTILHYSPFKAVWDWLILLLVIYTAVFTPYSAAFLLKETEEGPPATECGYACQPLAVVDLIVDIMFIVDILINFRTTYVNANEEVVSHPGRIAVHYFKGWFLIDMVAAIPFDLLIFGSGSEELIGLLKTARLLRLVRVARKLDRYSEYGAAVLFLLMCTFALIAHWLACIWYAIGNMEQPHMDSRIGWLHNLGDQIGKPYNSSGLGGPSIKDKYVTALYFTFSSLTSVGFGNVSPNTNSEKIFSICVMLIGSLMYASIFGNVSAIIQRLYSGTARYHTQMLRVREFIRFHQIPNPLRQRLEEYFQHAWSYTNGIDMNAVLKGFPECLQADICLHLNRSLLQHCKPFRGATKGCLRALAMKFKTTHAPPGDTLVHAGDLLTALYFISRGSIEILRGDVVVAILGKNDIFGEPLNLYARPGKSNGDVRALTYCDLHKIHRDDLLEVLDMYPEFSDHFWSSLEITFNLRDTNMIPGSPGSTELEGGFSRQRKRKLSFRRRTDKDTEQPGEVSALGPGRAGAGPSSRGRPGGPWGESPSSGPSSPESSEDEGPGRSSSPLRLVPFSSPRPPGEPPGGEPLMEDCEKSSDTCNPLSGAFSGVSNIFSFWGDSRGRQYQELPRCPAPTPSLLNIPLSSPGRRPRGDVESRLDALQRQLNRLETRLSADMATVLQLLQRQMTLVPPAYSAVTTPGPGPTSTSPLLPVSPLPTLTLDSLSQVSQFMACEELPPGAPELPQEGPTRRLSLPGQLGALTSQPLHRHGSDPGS

| SMILES | hERG current change (%, negative = inhibition) at 10uM |
| --- | --- |
| Cl.Nc1nc(N2CCN(C(=O)c3ccco3)CC2)nc2ccccc12 | -49.4% |
| COC(=O)c1ccccc1NC(=S)N1CCC(N2CCCCC2)CC1 | -12.2% |
| Cc1cc(OCC(O)CN2CCc3ccccc3C2)ccc1Cl.Cl (stereo not shown) | -53.4% |
| COc1ccc(-n2c3c(cc(C(=O)N4CCC(C)CC4)c2=O)C(=O)CC(C)(C)C3)cc1 | -2.69% |
| c1ccc(-n2c(Cc3cccnc3)nc3cnccc32)cc1 | -50.5% |
| CCN1CCN(c2ccc([N+](=O)[O-])cc2C(=O)c2ccc(Cl)cc2)CC1 | -72.8% |
| O=S(=O)(c1ccccc1)N1CCCCC1c1cccnc1 (stereo not shown) | 2.3% |
| CCN1CCN(CCNC(=O)c2ccc3nc(-c4cccc(C)c4)c(-c4cccc(C)c4)nc3c2)CC1 | -73.9% |
| O=C(CSc1ccc2nnc(-c3ccccn3)n2n1)Nc1ccccc1 | -23.4% |
| O=C(N/N=C/c1ccco1)c1ccccc1OCc1ccc(Br)cc1 | -8.69% |
| CCOc1ccc(C(=O)NC(=S)Nc2ncccc2C)cc1[N+](=O)[O-] | -67.6% |
| CCCc1[nH]n(-c2ccc([N+](=O)[O-])cc2)c(=O)c1C=NCCc1c[nH]c2ccccc12 | 8.42% |
| O=C(CSc1nc2nn(-c3ccccc3)c(=O)c-2c2n1CCCCC2)NCCCc1ccccc1 | -63.1% |
| COc1ccc(CNC(=O)c2oc3ccc(S(=O)(=O)N4CCOCC4)cc3c2C)cc1 | 7.71% |
| CC1CC(OCC(O)CN2CCOCC2)CC(C)(C)C1.Cl (stereo not shown) | 1.1% |
| CCOC(=O)/C(C#N)=C1\CCCN1CC(N)=S | 2.57% |
| Cc1cc(C)n(-c2nc(C)nc(N)n2)n1 | 10.3% |
| Cc1ccc(/C=N/NC(=O)Cn2cnc3ccccc32)cc1 | 14.4% |
| O=C(CC1(O)C(=O)Nc2ccccc21)c1ccc2c(c1)OCO2 (stereo not shown) | -3.95% |
| COc1ccc(-n2nnnc2SCC(=O)N2CCCc3ccccc32)cc1OC | -13.4% |
| [N-]=[N+]=NCCN1CCN(CCc2ccccc2)CCC1=O | 9.16% |
| Cc1cc(C)n(CC(C)NC(=O)c2cc(COc3c(F)cccc3F)on2)n1 (stereo not shown) | 1.49% |

| SMILES | hERG current change (%, negative = inhibition) at 10uM |
| --- | --- |
| CCOc1ncccc1C(=O)Nc1cccc(-c2nnc3n2CCCCC3)c1 | -19.6% |
| COc1ccc(N=C2SCC(c3ccc([N+](=O)[O-])cc3)=NN2CCO)cc1 | -53.1% |
| O=c1c2cccc3c2c(nn1CN1CCOCC1)-c1ccccc1-3 | -11.5% |
| Cc1ccc(-c2cc(C(F)(F)F)n3nc(C(=O)Nc4c(C)n(C)n(-c5ccccc5)c4=O)cc3n2)cc1 | -14.3% |
| O=C(CCCCl)NC1=NN(c2ccccc2)C(=O)C1 | -4.99% |
| CSc1ccc(CCNC(=O)c2ccc(CS(=O)Cc3ccccc3Cl)o2)cc1 (stereo not shown) | -2.87% |
| COc1ccc(OC)c(NC(=O)N2CCCC(C(=O)c3ccccc3OC)C2)c1 (stereo not shown) | 5.87% |
| CCOc1ccccc1C(=O)NC1CCN(Cc2ccccc2)CC1 | -46.6% |
| O=C(c1ccccc1Br)N1CCN(c2ccc([N+](=O)[O-])c(N3CCOCC3)c2)CC1 | -11.5% |
| Cc1cc2nc(C3CCN(Cc4nnnn4Cc4cccs4)CC3)[nH]c2cc1C | -83% |
| O=C(COC(=O)/C=C/c1ccccc1Cl)NC1CCCC1 | 14.6% |
| Cc1ccc(SCC(=O)N2CCC(C(N)=O)CC2)cc1 | 13.2% |
| Cc1ccc(NC(=S)N(CCCN2CCCC(C)C2)Cc2ccco2)cc1C (stereo not shown) | -76.2% |
| COc1cc(NC(=O)NCC2CCN(Cc3ccccc3Cl)CC2)cc(OC)c1OC | 3.03% |
| CC(OC(=O)C1CCC(=O)N1)C(=O)Nc1cc(Cl)cc(Cl)c1 (stereo not shown) | 2.72% |
| C/C(=N\NC1=NCCN1)c1ccc(N)c([N+](=O)[O-])c1 | -15.2% |
| COc1ccc(S(=O)(=O)N2CCC(N3CCCC3)CC2)cc1 | 22.3% |
| COc1ccc(NC(=S)N(CCCN2CCCC2)Cc2cccs2)cc1 | -48% |
| Cc1ccccc1OCc1ccc(C(=O)N2CCOCC2)o1 | 6.86% |
| Cc1ccccc1OCCCN1CCOCC1 | 9.44% |
| CCN(CC(=O)Nc1ccc(NC(C)=O)cc1)C(=O)Cc1cccc2ccccc12 | 4.98% |
